Assay results as given in PubChem BioAssay (Tox21).
Several values for one entry are separate records, joined by “and”; a condition that tells them apart may be missing. Equal values may be shown once. Records with an inconclusive call do not appear. Where a call stands in place of a potency, no number is given. Activity calls are given as the source filed them. The call rests on the fitted dose curve; in most records, active means well fitted cell-killing curve with a large enough effect in the repeat runs; inconclusive means weak or mixed curves, or effect the other way; inactive means no such curve, though single readings can be large or run the other way.

Assay: qHTS assay to identify small molecule agonists of the RXR signaling pathway - cell viability counter screen (AID 1159529); further: nearly all actives have a fitted effect of over 50% in size
Details: RXR-alpha-bla HEK293T viability, CellTiter-Glo, 16 h; series mostly up to 76.8 µM
Description: National Center for Advancing Translational Sciences [NCATS]
NIH Chemical Genomics Center [NCGC]
U.S. Environmental Protection Agency [EPA]
National Institutes of Environmental Health Sciences [NIEHS]
National Toxicology Program [NTP]
U.S. Food and Drug Administration [FDA]
The Retinoid X receptor (RXR), a nuclear hormone receptor expressed in liver, spleen, placenta, epidermis, central nervous system. These receptors are able to form homo and heterodimers with other nuclear receptors and due to this heterodimerizing ability, RXR functions as master regulators producing diverse physiological effects. Three subtypes of RXR exist; alpha, beta and gamma. Retinoid X receptor alpha (RXR-alpha) has potential roles in metabolic signaling pathways, skin alopecia, dermal cysts, cardiac development, insulin sensitization etc. Therefore screening environmental chemicals on RXR-alpha signaling can be used for the studies focused on such therapeutic applications. For quantification of RXR-alpha ligands signaling, GeneBLAzer RXR alpha-UAS-bla HEK 293T (Life Technologies, Carlsbad, CA) cells containing a beta-lactamase reporter-gene under control of Retinoid X receptor-alpha response element were used to screen Tox21 10K library. The cytotoxicity of the Tox21 compound library against the RXR-alpha HEK 293T cell line was tested in parallel by measuring cell viability using CellTiter-Glo assay (Promega Corporation, Madison, WI) in the same wells.
Tox21 Assay Protocol Summary:
RXR-alpha HEK 293T cells were dispensed at 2,000 cells/6 uL of assay medium containing 2% charcoal-stripped FBS using a Multidrop Combi (ThermoFisher Scientific, Waltham, MA) dispenser. The assay was performed in black wall/clear-bottom 1536-well plates (Greiner Bio-One North America Inc. Monroe, NC). Tetraoctyl ammonium bromide was used as a positive control in the cytotoxicity screen. After the assay plates were incubated at 37 C and 5% CO2 for 5 hr, 23 nL of compounds dissolved in DMSO, positive control or DMSO only were transferred to the assay plate by a Pintool station (Kalypsys, San Diego, CA). The assay plates were incubated at 37 C and 5% CO2 for 16 hr. One uL of LiveBLAzer B/G FRET substrate (Life Technologies) was added using a Flying Reagent Dispenser (FRD) (Aurora Discovery, San Diego, CA) and the plates were incubated at room temperature for 2 hr. Fluorescence intensity (405 nm excitation, 460/530 nm emission) was measured using an Envision plate reader (PerkinElmer, Shelton, CT). For cytotoxicity, 4 uL/well of CellTiter-Glo reagent was added into the assay plates using an FRD. After 30 min incubation at room temperature, the luminescence intensity was measured using a ViewLux plate reader (PerkinElmer).
Potency means the concentration at half of the fitted maximal effect.

Structure (SMILES)	Potency
CC(C)(C)NC(=O)[C@@H]1CN(Cc2cccnc2)CCN1C[C@@H](O)C[C@@H](Cc1ccccc1)C(=O)N[C@H]1c2ccccc2C[C@H]1O	inactive
CC(=O)OCCOCCOCCOC(C)=O	inactive
CC(C)(C)NCC(O)COc1ccccc1OCC1CCCO1 (stereo not given)	inactive
O=C(O)c1cn(-c2ccc(F)cc2)c2cc(N3CCNCC3)c(F)cc2c1=O	inactive
CCn1cc(C(=O)O)c(=O)c2cc(F)c(N3CCNC(C)C3)c(F)c21 (stereo not given)	inactive
O=C(Nc1ccccc1SSc1ccccc1NC(=O)c1ccccc1)c1ccccc1	19.6 µM (active) and 21.9 µM (active)
CCCCCCCCCCCCc1ccccc1O	17.2 µM (active) and 19.5 µM (active)
CCC[C@H](N[C@@H](C)C(=O)N1[C@H](C(=O)O)C[C@@H]2CCCC[C@@H]21)C(=O)OCC	inactive
CC1=CC(=O)c2ccccc2C1=O	24.5 µM (active) and 21.3 µM (active)
Cc1ccc(-c2cc(C(F)(F)F)nn2-c2ccc(S(N)(=O)=O)cc2)cc1	48.8 µM (active) and 21.9 µM (active)
N[C@@H]1CONC1=O	inactive
CCC(CO)(CO)COCC(CC)(CO)CO	inactive
Cc1occc(=O)c1OC(=O)C(C)C	inactive
c1ccc2n[nH]nc2c1	inactive
CN(C)c1ccc2nc3ccc(=[N+](C)C)cc-3sc2c1	inactive
CCOc1ccc2c(c1)C(C)=CC(C)(C)N2	inactive
CCc1cc(C(C)(C)C)c(O)c(C(C)(C)C)c1	inactive
Cc1cccc2n[nH]nc12	inactive
O=C1CC2(CCCC2)CC(=O)N1CCCCN1CCN(c2ncccn2)CC1	inactive
c1cnc2cc3c(cc2n1)C1CNCC3C1	inactive

Structure (SMILES)	Potency
CCc1ccc(C(c2ccc(CC)cc2)C(Cl)Cl)cc1	35.2 µM (active)
COc1ccc(CCN2CCC(Nc3nc4ccccc4n3Cc3ccc(F)cc3)CC2)cc1	8.9 µM (active) and 21.3 µM (active)
CN1C(=O)c2ccc([N+](=O)[O-])cc2C1=O	inactive
CCCCCCCCCCCC[N+](C)(C)C	54.8 µM (active) and 54.9 µM (active) and 49 µM (active)
CC(C)CCOC(=O)c1ccc(N(C)C)cc1	inactive
CC(C)C(=O)c1c(C(C)C)nn2ccccc12	inactive
CC[C@@H](N)CO	inactive
NC(N)=NC(=O)Cc1c(Cl)cccc1Cl	inactive
NNCCc1ccccc1	inactive
Oc1ccc(Cl)cc1Cc1cc(Cl)ccc1O	49.9 µM (active)
Cc1cccc([N+](=O)[O-])c1C(=O)O	inactive
O=C(O)CCc1ccccc1	inactive
CCC(C)(C)C(=O)O[C@H]1C[C@@H](C)C=C2C=C[C@H](C)[C@H](CC[C@@H]3C[C@@H](O)CC(=O)O3)[C@H]21	12 µM (active)
[Cl][In]([Cl])[Cl]	inactive
O=Cc1ccc(Cl)cc1	inactive
CCCC(=O)c1ccccc1	inactive
Cc1cc(OCCOCC[N+](C)(C)Cc2ccccc2)ccc1C(C)(C)CC(C)(C)C	10.9 µM (active) and 4.77 µM (active)
C[N+]1([O-])CCOCC1	inactive
CC(C)CCOCc1ccccc1	inactive
CC(C(O)c1ccc(O)cc1)N1CCC(Cc2ccccc2)CC1 (stereo not given)	inactive
